Among the data in PubChem BioAssay (NCI) are growth values, retold here.

Molecules are shown by their SMILES. About 83,000 compounds went through this panel and 20% of them were active in at least one assay; those are over-represented in the sample as a whole.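 Compound tested at a single concentration for 48 hours in 96-well plates; a percent growth value below 10 was scored as active.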 Unmarked numbers belong to inactive results. Calls of active or inactive are those of the source.

The first experiment deals with HT29 colon. Put plainly: NCI-60 one-dose screen, 48 h (100 = growth as untreated, 0 = no growth, -100 = all killed). Conditions: 10 µM unless noted.
As to `CCC(CCC(C)C1CCC2C3CC=C4CC(O)CCC4(C)C3CCC12C)C(C)C` (stereo unspecified) (tested in a mixture with another compound), the growth was 98.9%.
Still for that read-out and setting: with `Cc1nn(-c2ccc(Cl)cc2)c2nc3c(nc12)c(=O)oc1ccccc13` the figure was 99.7%; with `Cc1cc(NC(=O)c2ccc(N)cc2)ccc1N=Nc1ccc2c(O)c(N=Nc3ccc(Cl)c(S(=O)(=O)O)c3)c(S(=O)(=O)O)cc2c1`, 91%.
As to `CN(C)c1nc(-c2ccco2)n2nc(-c3ccco3)cc2n1`, the growth is 96.9%.
In the case of `C[C@]12C[C@H](O)[C@H]3[C@@H](CCC4=CC(=O)CC[C@@]43C)[C@@H]1CC[C@@H]2C(=O)CO`, the growth was 108%.
On the same count and under the same terms, the figure for `Cn1c(N)c(N=O)c(=O)[nH]c1=O` is 98.8%; for `Nc1nc(SCc2ccccc2Cl)c(-c2ccccc2)c(SCc2ccccc2Cl)n1` it is 64.3%; for `O=C(CSCC(=O)N/N=C/c1ccccc1O)N/N=C\c1ccccc1O` it is 42.7%.
Still for that read-out and setting: with `O=C(O)C(=O)O` the figure was 109%.
Same read-out and setting: the figure for `Cc1nn(-c2ccccc2)c2ncc3c(c12)C(=O)N(Cc1ccccc1)C3=O` is 53.5%.
As to `Cc1ccc(NC(=O)COC(=O)c2ccc(S(=O)(=O)N3CCCCCC3)cc2)cc1`, the growth was 106%.
On the same count and under the same terms, with `Cc1ccc2c(c1)C(=O)/C(=C/c1ncc([N+](=O)[O-])n1C)O2` the figure was -19.8% (active); with `CC1CC(C)/C(=N/NC(N)=O)C(C(O)CC2CCC(=O)NC2=O)C1` (stereo unspecified), 35.8%.
Still for that read-out and setting: with `CCC(c1ccccc1)c1noc(CCN(CC)CC)n1` (stereo unspecified) the figure was 117%.
Still for that read-out and setting: the figure for `O=C1Cc2cc(CCn3cncn3)c(Cl)cc2N1` is 97.1%; for `Cc1nn(-c2ccccc2)c2nc(Cl)c(/C=C/C(=O)c3ccccc3)c(-c3ccccc3)c12` it is 103%; for `COc1ccc(/C=C2\NC(=S)NC2=O)cc1` it is 110%.
Turning to `Cn1cc(-c2csc(-c3c[nH]c4ncccc34)n2)c2cc(F)cnc21`, the growth was 90.6%.
As for `O=C1NC(=O)/C(=C\c2ccccc2)C2=C1CCCC2`, the growth was 104%.

Another experiment relates to SNB-75 CNS. The description is as above. Conditions: 10 µM unless noted.
On to `COC(=O)c1ccc2c(c1)nc(-c1ccc(O)c(OC)c1)n2-c1cc(C(C)(C)C)[nH]n1`, for which the growth is 111%.
The same measure, in the same setting: with `Cc1nc(N)[nH]c(=O)c1C` the figure was 99.4%; with `O=C1/C(=C/c2ccc([N+](=O)[O-])o2)Oc2ccc(Cl)cc21`, 66.5%.
Same read-out and setting: with `O=[N+]([O-])c1ccc2c(c1)S(=O)c1cc([N+](=O)[O-])ccc1N2` the figure was 87.2%; with `Clc1ccc2nc(Cl)c3ccccc3c2c1`, -15.3% (active).
On the same count and under the same terms, the figure for `CC(=O)Oc1ccc(C23c4ccccc4C2(OC(C)=O)c2cc(OC(C)=O)ccc23)cc1` (stereo unspecified) is 54%; for `Nc1ccc2c(c1)/C(=N/O)c1cc([N+](=O)[O-])ccc1-2` it is 64.1%; for `CN1CCCC1c1cccnc1` (stereo unspecified) it is 99.7%.
On to `COc1ccc(-c2cnnn2-c2cc(OC)c3c(c2)OCO3)cc1`, for which the growth was 23.1%.
The same measure, in the same setting: the figure for `Cc1nn(-c2ccc(Br)cc2)c2nc3c(nc12)C(=O)C(=O)c1ccccc1-3` is 85.7%; for `Cn1cc(-c2csc(-c3cn(C)c4ncccc34)n2)c2cc(Br)cnc21` it is 73.1%.
On the same count and under the same terms, the figure for `OC(Cc1cccnc1)c1ccccc1` (stereo unspecified) is 99.7%; for `C/C(=N/N=C(N)N)c1ccc(Cl)cc1` it is 81.3%.
For `Cc1nn(-c2ccccc2)c2nc3c(nc12)C(=O)CCC3`, the growth is 98.2%.
The same measure, in the same setting: with `C[n+]1ccc(C#N)c2ccccc21` the figure was 85.7%; with `CCCCCCCC/C=C/CCCCCCCC1=NC(C)(C)CN1CC(C)O` (stereo unspecified), 32%.
In the case of `O=C1Nc2ccccc2C12Nc1cc(Cl)ccc1S2` (stereo unspecified), the growth is 59.8%.
For the molecule `CCC(CC)NCCCCCNc1cc(OC)cc2cccnc12`, the growth is 73.4%.
`CCC(CCC(C)C1CCC2C3CC=C4CC(O)CCC4(C)C3CCC12C)C(C)C` (stereo unspecified) (tested in a mixture with another compound): the growth was 119%.
Same read-out and setting: the figure for `Cc1nn(-c2ccc(Cl)cc2)c2nc3c(nc12)c(=O)oc1ccccc13` is 92.1%.
Same read-out and setting: with `Cc1cc(NC(=O)c2ccc(N)cc2)ccc1N=Nc1ccc2c(O)c(N=Nc3ccc(Cl)c(S(=O)(=O)O)c3)c(S(=O)(=O)O)cc2c1` the figure was 104%; with `CN(C)c1nc(-c2ccco2)n2nc(-c3ccco3)cc2n1`, 81.8%; with `C[C@]12C[C@H](O)[C@H]3[C@@H](CCC4=CC(=O)CC[C@@]43C)[C@@H]1CC[C@@H]2C(=O)CO`, 78.5%.
Still for that read-out and setting: with `Cn1c(N)c(N=O)c(=O)[nH]c1=O` the figure was 97%.
As for `Nc1nc(SCc2ccccc2Cl)c(-c2ccccc2)c(SCc2ccccc2Cl)n1`, the growth was 107%.
Same read-out and setting: the figure for `O=C(CSCC(=O)N/N=C/c1ccccc1O)N/N=C\c1ccccc1O` is 36.8%.
The same measure, in the same setting: the figure for `O=C(O)C(=O)O` is 67.4%; for `Cc1nn(-c2ccccc2)c2ncc3c(c12)C(=O)N(Cc1ccccc1)C3=O` it is -27.1% (active); for `Cc1ccc(NC(=O)COC(=O)c2ccc(S(=O)(=O)N3CCCCCC3)cc2)cc1` it is 94.7%.
Still for that read-out and setting: with `Cc1ccc2c(c1)C(=O)/C(=C/c1ncc([N+](=O)[O-])n1C)O2` the figure was 73.8%; with `CC1CC(C)/C(=N/NC(N)=O)C(C(O)CC2CCC(=O)NC2=O)C1` (stereo unspecified), 57.7%.
On to `CCC(c1ccccc1)c1noc(CCN(CC)CC)n1` (stereo unspecified), for which the growth is 86.6%.
On the same count and under the same terms, with `O=C1Cc2cc(CCn3cncn3)c(Cl)cc2N1` the figure was 63.6%.
On to `Cc1nn(-c2ccccc2)c2nc(Cl)c(/C=C/C(=O)c3ccccc3)c(-c3ccccc3)c12`, for which the growth was 89.4%.
Still for that read-out and setting: the figure for `COc1ccc(/C=C2\NC(=S)NC2=O)cc1` is 106%; for `Cn1cc(-c2csc(-c3c[nH]c4ncccc34)n2)c2cc(F)cnc21` it is 66.2%.
As for `O=C1NC(=O)/C(=C\c2ccccc2)C2=C1CCCC2`, the growth is 102%.
